Reference: PubChem BioAssay AID1159580 (chemical genetic matrix, 2015)
Several values for one entry are separate records, joined by “and”; a condition that tells them apart may be missing. Identical values can stand only once. The whole screen tested about 5,500 compounds, of which about 2,000 (36%) were called active. Another 18% or so got no clear call; they are omitted. The list shows a part of the results. Unmarked numbers belong to inactive results. Rule as the data show it: active = normalized growth mostly below about 0.91 (no sharp cut-off); inconclusive = no clear call, values can overlap the other calls; inactive = mostly above about 0.92.

Experiment: chemical genetic growth profiling, strain panel (AID 1159580);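 also: tested at 20 µM; growth read once vehicle control cultures reached saturation at 30 °C; 1 = growth at the plate median or of vehicle wells; lower values mean less growth of the strain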
Settings: S. cerevisiae deletion strains, growth OD

For `O=c1c(O)c(-c2ccc(O)c(O)c2)oc2cc(O)ccc12`, the normalized growth (locus YAL013W, strain DEP1, hits give low values) was 0.836 (active), the normalized growth (locus YAL021C, strain ccr4, hits give low values) was 1 and the normalized growth (locus YAL026C, strain drs2, hits give low values) was 0.965. For the same compound, the normalized growth (locus YAL030W, strain snc1, hits give low values) was 1, the normalized growth (locus YBL061C, strain skt5, hits give low values) was 0.964 and the normalized growth (locus YBR009C, strain hhf1, hits give low values) was 1.01. The normalized growth (locus YBR021W, strain FUR4, hits give low values) was 0.961, the normalized growth (locus YBR023C, strain chs3, hits give low values) was 0.961 and the normalized growth (locus YBR171W, strain sec66, hits give low values) was 0.977. For the same compound, the normalized growth (locus YBR229C, strain ROT2, hits give low values) was 0.993, the normalized growth (locus YBR231C, strain swc5, hits give low values) was 0.921 and the normalized growth (locus YBR279W, strain paf1, hits give low values) was 0.983. The normalized growth (locus YCL011C, strain gbp2, hits give low values) was 0.982, the normalized growth (locus YCL016C, strain dcc1, hits give low values) was 0.977 and the normalized growth (locus YCL029C, strain bik1, hits give low values) was 0.988. It also gave a normalized growth (locus YCL069W, strain vba3, hits give low values) of 1.01, a normalized growth (locus YCR088W, strain abp1, hits give low values) of 1 and a normalized growth (locus YDL005C, strain med2, hits give low values) of 0.987. The normalized growth (locus YDL035C, strain GPR1, hits give low values) was 0.864, the normalized growth (locus YDL040C, strain nat1, hits give low values) was 1 and the normalized growth (locus YDL074C, strain BRE1, hits give low values) was 0.742 (active). The normalized growth (locus YDL101C, strain DUN1, hits give low values) was 0.98, the normalized growth (locus YDL134C, strain PPH21, hits give low values) was 0.955 and the normalized growth (locus YDL185W, strain tfp1, hits give low values) was 0.972. For the same compound, the normalized growth (locus YDL192W, strain arf1, hits give low values) was 0.946, the normalized growth (locus YDR001C, strain nth1, hits give low values) was 1 and the normalized growth (locus YDR069C, strain doa4, hits give low values) was 0.904. For the same compound, the normalized growth (locus YDR101C, strain arx1, hits give low values) was 0.957, the normalized growth (locus YDR137W, strain rgp1, hits give low values) was 0.978 and the normalized growth (locus YDR150W, strain NUM1, hits give low values) was 0.946. The normalized growth (locus YDR159W, strain sac3, hits give low values) was 0.934, the normalized growth (locus YDR162C, strain NBP2, hits give low values) was 0.831 (active) and the normalized growth (locus YDR195W, strain ref2) was 0.969. It also gave a normalized growth (locus YDR297W, strain sur2, hits give low values) of 0.966, a normalized growth (locus YDR318W, strain mcm21, hits give low values) of 0.927 and a normalized growth (locus YDR334W, strain swr1, hits give low values) of 0.981. The normalized growth (locus YDR335W, strain msn5, hits give low values) was 0.995, the normalized growth (locus YDR388W, hits give low values) was 0.974 and the normalized growth (locus YDR392W, strain spt3, hits give low values) was 0.845. For the same compound, the normalized growth (locus YDR502C, strain sam2, hits give low values) was 0.915 (active), the normalized growth (locus YEL003W, strain gim4, hits give low values) was 0.961 and the normalized growth (locus YEL037C, strain rad23, hits give low values) was 0.988. For the same compound, the normalized growth (locus YEL061C, strain CIN8 (second series), hits give low values) was 0.996, the normalized growth (locus YEL061C, strain CIN8, hits give low values) was 0.95 and the normalized growth (locus YER015W, strain faa2, hits give low values) was 0.974. For the same compound, the normalized growth (locus YER016W, strain bim1, hits give low values) was 0.989, the normalized growth (locus YER110C, hits give low values) was 0.982 and the normalized growth (locus YER111C, strain swi4, hits give low values) was 0.97. The normalized growth (locus YER155C, strain BEM2 (second series), hits give low values) was 0.89, the normalized growth (locus YER155C, strain BEM2, hits give low values) was 1.02 and the normalized growth (locus YER167W, strain BCK2, hits give low values) was 0.9 (active). The normalized growth (locus YFR010W, strain ubp6, hits give low values) was 0.96, the normalized growth (locus YGL078C, strain dbp3, hits give low values) was 0.988 and the normalized growth (locus YGL086W, strain mad1, hits give low values) was 0.905 (active). For the same compound, the normalized growth (locus YGL167C, strain pmr1, hits give low values) was 0.972, the normalized growth (locus YGL173C, strain kem1, hits give low values) was 0.938 and the normalized growth (locus YGL227W, strain vid30, hits give low values) was 0.994. The normalized growth (locus YGL240W, strain doc1, hits give low values) was 1.03, the normalized growth (locus YGL248W, strain PDE1, hits give low values) was 0.923 and the normalized growth (locus YGL253W, strain hxk2, hits give low values) was 0.969. For the same compound, the normalized growth (locus YGR078C, strain PAC10, hits give low values) was 0.756 (active), the normalized growth (locus YGR135W, strain pre9, hits give low values) was 0.85 (active) and the normalized growth (locus YGR229C, strain SMI1, hits give low values) was 0.372 (active). The normalized growth (locus YGR252W, strain gcn5, hits give low values) was 0.873, the normalized growth (locus YHR013C, strain ard1, hits give low values) was 0.94 and the normalized growth (locus YHR027C, strain rpn1, hits give low values) was 0.988. The normalized growth (locus YHR030C, strain SLT2, hits give low values) was 0.899 (active) and 0.324 (active), the normalized growth (locus YHR079C, strain IRE1 (second series), hits give low values) was 0.978 and the normalized growth (locus YHR079C, strain IRE1, hits give low values) was 0.381 (active). The normalized growth (locus YHR094C, strain hxt1, hits give low values) was 1.01, the normalized growth (locus YHR129C, strain ARP1, hits give low values) was 0.861 (active) and the normalized growth (locus YHR142W, strain chs7, hits give low values) was 0.982. For the same compound, the normalized growth (locus YHR200W, strain rpn10, hits give low values) was 0.938, the normalized growth (locus YIL066C, strain RNR3, hits give low values) was 0.846 (active) and the normalized growth (locus YIL073C, strain SPO22, hits give low values) was 0.851. The normalized growth (locus YIL125W, strain kgd1, hits give low values) was 0.967, the normalized growth (locus YIR030C, strain dcg1, hits give low values) was 1.01 and the normalized growth (locus YJL092W, strain hpr5, hits give low values) was 0.995. The normalized growth (locus YJL095W, strain BCK1 (second series), hits give low values) was 0.981, the normalized growth (locus YJL095W, strain BCK1, hits give low values) was 0.743 (active) and 0.428 (active) and the normalized growth (locus YJL115W, strain asf1, hits give low values) was 0.998. For the same compound, the normalized growth (locus YJL129C, strain trk1, hits give low values) was 0.966, the normalized growth (locus YJL134W, strain LCB3, hits give low values) was 1 and the normalized growth (locus YJL154C, strain vps35, hits give low values) was 0.999. The normalized growth (locus YJL164C, strain tpk1, hits give low values) was 0.985, the normalized growth (locus YJL166W, strain qcr8, hits give low values) was 0.986 and the normalized growth (locus YJL168C, strain set2, hits give low values) was 0.985. The normalized growth (locus YJL187C, strain SWE1 (second series), hits give low values) was 0.915, the normalized growth (locus YJR043C, strain POL32, hits give low values) was 0.778 (active) and the normalized growth (locus YJR066W, strain TOR1, hits give low values) was 0.59 (active). For the same compound, the normalized growth (locus YJR075W, strain HOC1, hits give low values) was 0.83 (active).
